Mdm2-MdmX inh = inhibitors of human Mdm2/MdmX interaction. SaOS-2 split-luciferase Mdm2/MdmX complementation, luminescence. inhibition, % at 8 µM. actives 3% (n = 330,000). AID 485346;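 active means inhibition of at least 50% at 8 µM in the primary screen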
Target sequence (O15151 whole entry, looked up): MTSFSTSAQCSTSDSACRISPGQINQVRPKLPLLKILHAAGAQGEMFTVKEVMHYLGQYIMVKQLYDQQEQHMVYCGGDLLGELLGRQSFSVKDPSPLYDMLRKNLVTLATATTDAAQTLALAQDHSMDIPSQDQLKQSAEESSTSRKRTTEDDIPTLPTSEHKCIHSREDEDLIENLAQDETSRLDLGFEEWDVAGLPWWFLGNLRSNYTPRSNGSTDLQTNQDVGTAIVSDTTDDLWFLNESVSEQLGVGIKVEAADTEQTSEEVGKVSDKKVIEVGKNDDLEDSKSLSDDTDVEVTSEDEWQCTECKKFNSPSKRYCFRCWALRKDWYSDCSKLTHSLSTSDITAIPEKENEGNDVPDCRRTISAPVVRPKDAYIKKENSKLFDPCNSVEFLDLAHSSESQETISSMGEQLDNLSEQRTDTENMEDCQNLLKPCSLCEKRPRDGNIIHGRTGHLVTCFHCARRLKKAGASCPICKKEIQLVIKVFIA
Target sequence (Q00987 whole entry, looked up): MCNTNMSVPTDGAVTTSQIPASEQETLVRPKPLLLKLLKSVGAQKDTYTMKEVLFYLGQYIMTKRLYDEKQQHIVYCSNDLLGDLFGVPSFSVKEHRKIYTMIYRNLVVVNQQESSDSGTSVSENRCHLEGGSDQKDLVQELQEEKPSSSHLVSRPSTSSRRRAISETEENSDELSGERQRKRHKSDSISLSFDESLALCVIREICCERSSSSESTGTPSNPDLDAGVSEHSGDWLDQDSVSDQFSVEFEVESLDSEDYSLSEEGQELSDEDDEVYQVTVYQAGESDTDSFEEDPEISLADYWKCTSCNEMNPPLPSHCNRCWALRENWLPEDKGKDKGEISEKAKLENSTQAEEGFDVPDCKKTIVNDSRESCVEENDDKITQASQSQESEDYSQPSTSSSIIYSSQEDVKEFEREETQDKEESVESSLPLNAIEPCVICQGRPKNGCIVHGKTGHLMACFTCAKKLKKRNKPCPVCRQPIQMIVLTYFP
697 NFkB inh = lowers PMA/ionomycin-induced NF-kB signal in 697 B cells. inhibition, % at 4 µM. actives 0.33% (n = 330,000). 697 B-cell NF-kB luciferase reporter, 16 h; in the data active means inhibition above about 35%
Beta apoptosis = beta cell apoptosis inhibition; protection from apoptosis, % (test concentration not listed); INS-1E cytokine-induced death, ATP luminescence, 48 h; percent of positive-control rescue, neutral wells zero; actives 0.8% (n = 300,000);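 active means Every replicate reaches about 75%, or at least half do and their mean reaches it too, limit read from the data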;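 further: higher means more ATP so stronger rescue from cytokine killing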
Gli-Sufu block = antagonists of Gli-Sufu signaling; actives 0.74% (n = 340,000); Sufu-KO-LIGHT fibroblasts, Gli luciferase reporter luminescence; AID 588413; inhibition, % at 5 µM;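 active means inhibition above about 55%, limit read from the data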
Jurkat NFkB inh = inhibitors of the PMA/ionomycin-induced NF-kB reporter in Jurkat cells; PMA/ionomycin-induced NF-kB luciferase reporter, luminescence; actives 0.53% (n = 330,000); inhibition, % at 4 µM; AID 435003; in the data active means inhibition above about 50%
Jurkat NFkB conf = inhibitors of the PMA/ionomycin-induced NF-kB reporter in Jurkat cells, retest; shares compounds with Jurkat NFkB inh; Jurkat NF-kB luciferase, 16 h; inhibition, % at 4 µM; actives 27% (n = 2,700); AID 435020;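 active means inhibition reaching about 45% at 4 µM in either replicate, limit read from the data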
697 NFkB conf = inhibitors of the PMA/ionomycin-induced NF-kB reporter in 697 B cells, retest; shares compounds with 697 NFkB inh; inhibition, % at 4 µM; actives 35% (n = 2,000); 697 B-cell NF-kB luciferase, 16 h; in the data active means inhibition mostly above about 28%, no sharp cut-off; inactive means mostly below about 22%
Each line names hits and unclear results; the compound was inactive in the other large screens (follow-up assays come after a bar, where shown). This is a sample that favours compounds with a hit; in the whole collection about 4% have one here.

CN1CCN(c2ccc(NC(=O)c3ccc(-c4ccccc4F)o3)cc2)CC1	none | Jurkat NFkB conf inactive
O=C(N/N=C/C(Cl)=C\c1ccccc1)c1cccs1	none | Jurkat NFkB conf inactive
O=C(Nc1nccs1)c1ccc(Br)cc1	none
O=C(NCc1ccco1)c1cc(S(=O)(=O)N2CCCC2)ccc1Cl	none
O=C(c1cccc(O)c1)N1CCN(C(=O)C2CC2)CC1	none
O=C(COc1coc(CN2CCN(c3ccc(F)cc3)CC2)cc1=O)NC1CCCCC1	none (no result: Mdm2-MdmX inh, 697 NFkB inh, Beta apoptosis, Jurkat NFkB inh)
COC(=O)c1sc(N)c(C(=O)OC)c1COC(=O)c1c(C)noc1C	Jurkat NFkB inh 67.6 | Jurkat NFkB conf inactive
O=C(CSc1cccc[n+]1[O-])N1CCCCCC1	none
Cc1c(C(=O)NC2=NCCS2)oc2ccccc12	none | Jurkat NFkB conf inactive
Cc1nnc(SCC(=O)NNC(=O)COc2ccc(Br)cc2)n1C	none
O=C(Nc1ccc(C2SCCS2)cc1)c1ccccc1	none | Jurkat NFkB conf inactive
Cc1[nH]c2ccccc2c1SCc1nnc(SCc2ccccc2)n1C	none
CC(C)c1ccc(-n2nc3ccc(N)cc3n2)cc1	none | Jurkat NFkB conf inactive
Cc1ccnc(NC(=O)c2cc3cc(F)ccc3s2)c1	none | Jurkat NFkB conf inactive
CCCCn1c(-c2sccc2C)n[nH]c1=S	none
CCOC(=O)CC[C@H](NC(=O)Cn1cc(C)c(=O)[nH]c1=O)C(=O)OCC	none (no result: Mdm2-MdmX inh, 697 NFkB inh, Beta apoptosis, Jurkat NFkB inh)
CS(=O)(=O)c1nc2ccccc2n1Cc1ccccc1	none
O=C(Nc1cc(Cl)ncn1)c1ccccc1	none
CCOc1cc(C#N)c(NC(=O)c2cccnc2)cc1OCC	Jurkat NFkB inh 62 | Jurkat NFkB conf 52
NC(N)=Nc1nc(C2COc3ccccc3O2)cs1 (configuration not stated)	none | Jurkat NFkB conf inactive
CCC(=O)Nc1ccc(OCc2nc3ccccc3s2)cc1	none | Jurkat NFkB conf inactive
Oc1ccccc1-c1cc(-c2ccc(F)cc2)n[nH]1	none | Jurkat NFkB conf inactive | 697 NFkB conf inactive
Cc1ccc(-c2cc(-c3ccc(F)cc3)n[nH]2)c(O)c1	none | Jurkat NFkB conf inactive | 697 NFkB conf inactive
COc1cc(/C=C(\C#N)C(=O)Nc2cccc(C(=O)O)c2)ccc1OCc1ccc(Cl)cc1	none | Jurkat NFkB conf inactive
Cc1onc(-c2ccccc2Cl)c1C(N)=O	none
N#Cc1ccccc1N/C=C/C(=O)c1ccc(Cl)cc1	none | 697 NFkB conf inactive
Cc1cc(C)n(-c2nc(NCC(C)O)c3c4c(sc3n2)CCCC4)n1 (configuration not stated)	none
CC1CCc2c(sc(NC(=O)CSc3ncn[nH]3)c2C#N)C1 (configuration not stated)	697 NFkB inh 58.0, Jurkat NFkB inh 61.0 | Jurkat NFkB conf 61.1 | 697 NFkB conf 52.0
CCc1ccccc1N(C)S(=O)(=O)c1ccc(-c2cc(C)no2)s1	Jurkat NFkB inh 55.4 | Jurkat NFkB conf inactive
Nc1cc(Cl)nnc1Cl	none (no result: Beta apoptosis)
N#Cc1ccc(C(=O)Nc2ccc3ccccc3c2)cc1	none | Jurkat NFkB conf inactive
O=C(Nc1ccc2ccccc2c1)c1cnccn1	none | Jurkat NFkB conf inactive
Cc1nn(C)c(C(=O)N2CCN(C(=O)c3ccco3)CC2)c1Br	none
CCOc1ccc(S(=O)(=O)NCCC(=O)NCCCSc2ccccc2)cc1	none
O=C(O)c1ccc(N=Nc2c(O)[nH]c3cc(Cl)ccc23)cc1	none | 697 NFkB conf inactive
CCc1ccc(-c2cnc3ccccc3n2)cc1NC(=O)CNC(=O)c1ccccc1	none | Jurkat NFkB conf inactive | 697 NFkB conf inactive
CN(C)c1ncnc2c1C(c1ccccc1)C(C)(C)O2 (configuration not stated)	none (no result: Mdm2-MdmX inh, 697 NFkB inh, Beta apoptosis, Jurkat NFkB inh)
O=C(N1CCc2[nH]c3ccccc3c2C1)C(F)(F)F	none
Cc1cnc(C(=O)Nc2ccc(N3CCN(C(=O)OC(C)(C)C)CC3)cc2)cn1	Jurkat NFkB inh 63.9 | Jurkat NFkB conf inactive
Clc1cccc(OCCCN2CCCC2)c1Cl	none
Cc1ccc(N2CC(C(=O)OCC(=O)Nc3ccccc3C)CC2=O)cc1 (configuration not stated)	none
CSCC[C@H](NC(=O)C1CCN(S(=O)(=O)c2ccc(C)cc2C)CC1)c1nc2ccccc2[nH]1	none
COc1ccc(-c2cc(-c3ccccc3O)[nH]n2)cc1	none | Jurkat NFkB conf inactive | 697 NFkB conf inactive
N#C/C(=N\Nc1ccc(Cl)cc1)C(=N)N1CCCCCC1	none | Jurkat NFkB conf inactive
COc1ccc(C2CC(c3ccccc3OC(C)=O)=NN2C(=O)/C=C/c2ccccc2)cc1 (configuration not stated)	none
N#Cc1c(NC(=O)c2ccccc2)sc2c1CCCCC2	none | Jurkat NFkB conf inactive | 697 NFkB conf inactive
CC(C)C(=O)Nc1ccc(NC(=O)c2ccc3c(c2)OCO3)cc1	697 NFkB inh 50 (no result: Beta apoptosis) | 697 NFkB conf 43
CCN1CCc2c(OCC(=O)Nc3ccc(C)cc3)cccc2C1=O	none
COc1cccc(C(=O)N(Cc2ccccc2)Cc2cc3cc4c(cc3[nH]c2=O)OCCO4)c1	none
CC(C)(C)c1ccc(-c2nc3cc(N)ccc3o2)cc1	none | Jurkat NFkB conf inactive
COc1cccc(C2NC(=O)CCC2[N+](=O)[O-])c1 (configuration not stated)	none
COc1ccccc1CNC(=O)c1csc(Cc2ccc(Cl)cc2)n1	Jurkat NFkB inh 71.0 (no result: Gli-Sufu block) | Jurkat NFkB conf inactive
COc1ccc2cc(-c3ccsc3)ncc2c1	none | Jurkat NFkB conf inactive
O=C(Nc1nc(-c2ccccn2)cs1)C1CC1	none
Cn1c(=O)c2c(nc(NCCc3ccccc3)n2Cc2ccc(F)cc2)n(C)c1=O	none
CC1CN(S(=O)(=O)c2ccc(C(=O)OCc3ccc(C#N)cc3)cc2)CC(C)O1 (configuration not stated)	none
CC(=O)Nc1cccc(C(=O)OCC(=O)NNC(=O)c2ccc([N+](=O)[O-])cc2)c1	none
CN(C)/C(=N\S(=O)(=O)c1ccccc1)c1ccccc1	none
O=c1cc(-c2ccccc2)[nH]c2ccccc12	Jurkat NFkB inh 55.0 | Jurkat NFkB conf inactive
COc1cccc(/C=N/NC(=O)c2ccc(N3CCCC3=O)cc2)c1	none | 697 NFkB conf inactive
N#Cc1c(NC(=O)CSc2ncn[nH]2)sc2c1CCCC2	697 NFkB inh 61.8, Jurkat NFkB inh 52.1 | Jurkat NFkB conf inactive | 697 NFkB conf 46.6
COc1ccc(/C=N/N2CCN(Cc3ccccc3)CC2)cc1	Beta apoptosis inconclusive
Cc1cc(Cl)c(S(=O)(=O)N2CCCCCC2)cc1OCC(=O)NC1CCCCC1	697 NFkB inh 75.0, Jurkat NFkB inh 65.4 | Jurkat NFkB conf 71.2 | 697 NFkB conf 69.5
O=C(NC1CCCCC1)c1ccc(-c2cccc([N+](=O)[O-])c2)o1	none | Jurkat NFkB conf inactive
COC(=O)Nc1nnc(CC(=O)Nc2ccccc2C)s1	none

Compound activity (PubChem)
